Assay [1] in a line: Viability qHTS for spleen associated tyrosine kinase inhibitor (SYKi) naive MV4-11 cells (AID 1963823). Further: nearly all actives have a fitted effect of over 40% in size. Further: potency means the concentration at half of the fitted maximal effect. In short, it runs like this:
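Luminescence from CellTiter-Glo, developed 10 min at room temperature, gave viability of MV4-11 cells never exposed to SYK inhibitor. Cells (500/well) had been incubated with compounds for 72 hr under standard culture conditions.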
Background: qHTS replaces the single test concentration by a dilution series.

Assay [2] can be described thus: Viability qHTS for spleen associated tyrosine kinase inhibitor (SYKi) drug resistant MV4-11 cells (AID 1963824). Further: nearly all actives have a fitted effect of over 35% in size. Further: potency means the concentration at half of the fitted maximal effect. Summed up: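 SYK-inhibitor-resistant MV4-11 AML cells were seeded at 500 per well onto compound and cultured 72 hours (37 °C, 5% CO2). CellTiter-Glo was then added, and after 10 min at room temperature, luminescence gave viability.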
Assay [3] is described as follows: Cellular viability qHTS for adrenocortical cancer (ACC) cell line SW-13 (AID 1963989).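 Further: cells grown in serum-free medium with ITS supplement; on the % scale 0 is the no-effect control and ±100 the full control effect; nearly all actives have a fitted effect of over 65% in size.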 The following applies: SW-13 ACC cells viability, CellTiter-Glo, 48 h; activity (max response): stronger effect = lower value. In short, it runs like this: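 Compound titrations (up to 46 uM final, in DMSO) were applied to SW-13 cells for 48 h at 37C/5% CO2. Reading used CellTiter-Glo after 20 min at room temperature; fitted curves yielded IC50 and efficacy.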

Assay [4] can be described thus: Cellular viability qHTS for adrenocortical cancer (ACC) cell line NCI-H295R (AID 1963990).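 Further: 0% = DMSO only wells and -100% = full killing with cytotoxic reference compound; nearly all actives have a fitted effect of over 60% in size.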 In short, it runs like this:
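Readout: CellTiter-Glo luminescence, 20 min RT. Exposure: 48 h, 37C/5% CO2. Cells: NCI-H295R, ITS-DMEM serum-free. Range: up to 46 uM. Analysis: 4PL fit, IC50 plus efficacy.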

Inconclusive results are not listed. Some structures have more than one record in an assay (separate samples or runs), and their calls can disagree. A number with no mark means an inactive call. Calls of active or inactive are those of the source. The call rests on the fitted dose curve; in most records, active means well fitted curve in the direction sought with a large enough effect; inconclusive means small, poorly fitted or top-dose-only effect, or another doubt; inactive means no such curve, though single readings can be large; an effect the other way counts as inactive or inconclusive.

This is an account of results in PubChem BioAssay (NCATS).

As for `C[C@@H]1CC[C@]2(C(=O)O)CC[C@]3(C)C(=CCC4[C@@]5(C)C[C@@H](O)[C@H](O)[C@@](C)(CO)C5CC[C@]43C)C2[C@H]1C` (some centres not stated), the Potency result in assay [1] is “inactive”.

`C=C1C(=O)O[C@H]2/C=C(/C)[C@@H](OC(C)=O)C/C=C(\C)C[C@@H](OC(=O)/C(=C/C)COC(=O)/C(=C/C)CO)[C@@H]12`: the Potency in assay [1] is 1780 nM (active); in assay [2], 1590 nM (active).

Consider `CC[C@H](Nc1ncnc2nc[nH]c12)c1nc2cccc(F)c2c(=O)n1-c1ccccc1`, for which, in assay [1], the Potency was 332 nM (active) and the viability (% of control) is 57.2% [at 9.25 µM]. Besides, in assay [2], the viability, % of control is 61.7% [at 9.25 µM]. Moreover, the activity (max response) in assay [3] was -2.88%. Besides, the Potency entry in assay [4] was “inactive”.

As for `COc1ccc(Oc2c(Cl)cnn(-c3cc(C)cc(C)c3)c2=O)cc1`, the Potency is 2310 nM (active) in assay [1] and 2060 nM (active) in assay [2].

On to `CC(C)(C)c1ccc(C(=O)Nc2cn3cc(-n4ccnc4)ccc3n2)cc1`, for which the Potency in assay [1] is 1840 nM (active); in assay [2] it was 5170 nM (active).

For the compound `Cc1occc1C(=O)n1ccnc1`, in assay [1], the Potency result is “inactive”.

As for `CC1C(=O)CC2C3CCC(C(=O)O)C12CC3(C)CO` (configuration not stated), the Potency entry in assay [1] is “inactive”.

Consider `CC(C)(C#N)c1ccc(N2C(=O)OCc3cnc4ccc(-c5cnc6ccccc6c5)cc4c32)cc1`, for which the Potency in assay [1] is 1030 nM (active); in assay [2], 1460 nM (active).

As to `CC(C)=C1CC2C(CCC2(C)O)C(C)(O)CC1=O` (configuration not stated), the Potency result in assay [1] and in assay [2] was “inactive” in each case.

With `CC1CCC23COC(=O)C2=CC(O)CC3C1(C)CCC1=CC(O)OC1=O` (configuration not stated), the Potency result in assay [1] and in assay [2] was “inactive” in each case.

`C[C@@H]1O[C@@H](O[C@H]2[C@H](O[C@H]3[C@H](O[C@H]4CC[C@@]5(CO)C(CC[C@]6(C)C5CC=C5C7CC(C)(C)C[C@@H](O)[C@]7(C)CC[C@]56C)C4(C)C)O[C@H](C(=O)O)[C@@H](O)[C@@H]3O)OC[C@@H](O)[C@@H]2O)[C@H](O)[C@H](O)[C@H]1O` (some centres not stated): the viability (% of control) in assay [1] is 63.5% [at 9.25 µM]. Further, the viability, % of control in assay [2] was 70% [at 9.25 µM].
